Values joined by “and” are separate entries in the source; they are usually repeats but may differ in a detail not shown here. Equal values may be shown once. A structure can be active in one record and inactive in another. Active and inactive are the calls of the source. How the source made its calls: active means hit-call score of the fitted dose curve at least 0.9, where 1 is the maximum; inactive means score below 0.9.
Experiments:
[1] = target: Bile acid receptor (Homo sapiens) (UniProt Q96RI1); assay: ATG_IR1_CIS: Attagene CIS-FACTORIAL HepG2 Assay for human Nuclear Receptor Subfamily 1 Group H Member 4 (NR1H4), IR1 submotif (AID 2282946); settings: IR1 reporter transcription, actives raise or lower the signal
Procedure, shortened: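 Cells (human HepG2) carry transiently transfected cis-promoter reporter transcription units. Compounds are incubated 24 h, total RNA is reverse-transcribed and amplified, and labelled fragments are resolved by capillary electrophoresis. Curves use DMSO as baseline.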

[2] = ATG_ISRE_CIS: Attagene CIS-FACTORIAL HepG2 Assay for human Interferon Regulatory Factor 1 (IRF1) binding to an Interferon-Stimulated Response Element (ISRE) (AID 2282948); settings: HepG2 ISRE cis-reporter (Attagene), mRNA transcription readout; actives raise or lower the signal
Procedure, shortened: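 Cell-based cis-reporter assay; HepG2; 24 h exposure; reporter mRNA by RT-PCR plus capillary electrophoresis fluorescence; activity in either direction scored relative to DMSO.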

[3] = ATG_M_32_CIS: Attagene CIS-FACTORIAL HepG2 Assay for M32 Transcription Factor (Internal Marker) (AID 2282949); settings: HepG2 Attagene cis-factorial M32 reporter, mRNA; actives raise or lower the signal;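 further: background control marker of the multiplexed CIS panel rather than a real target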
Procedure, shortened: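 HepG2 cells transiently transfected with multiplexed cis-regulated reporter units, dosed 24 h. Reporter mRNA quantified by RT-PCR, 6-FAM labelling, HpaI digestion and capillary electrophoresis; bidirectional fit vs DMSO.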

[4] = ATG_M_06_CIS: Attagene CIS-FACTORIAL HepG2 Assay for M06 Transcription Factor (Internal Marker) (AID 2282950); settings: HepG2 Attagene CIS-FACTORIAL M06 internal marker reporter; actives raise or lower the signal
Procedure, shortened: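 Terse: HepG2, transient MRTU transfection (FuGene 6), 24 h dosing; total RNA, oligo(dT) RT, PCR, FAM label, HpaI cut, capillary electrophoresis; bidirectional fit vs DMSO baseline; background-control endpoint.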

[5] = target: Hypoxia-inducible factor 1-alpha (Homo sapiens) (UniProt Q16665); assay: ATG_HIF1a_CIS: Attagene CIS-FACTORIAL HepG2 Assay for human Hypoxia Inducible Factor 1 (HIF1A) (AID 2282951); settings: HepG2 Attagene cis-factorial HIF1a reporter transcription; actives raise or lower the signal
Procedure, shortened: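 HepG2, transient cis-reporter library, 24 h dosing. RNA → RT (oligo dT) → PCR → 6-FAM primer extension → HpaI → CE. Bidirectional curve fit vs DMSO.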

[6] = target: Hepatocyte nuclear factor 6 (Homo sapiens) (UniProt Q9UBC0); assay: ATG_HNF6_CIS: Attagene CIS-FACTORIAL HepG2 Assay for human Hepatocyte Nuclear Factor 6 (HNF6) (AID 2282952); settings: HepG2 Attagene cis-factorial HNF6 reporter transcription; actives raise or lower the signal
Procedure, shortened: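 HepG2 cells transiently transfected with cis-element-driven multiple reporter transcription units, dosed 24 h; reporter mRNA quantified by RT-PCR, FAM primer extension, HpaI digestion and capillary electrophoresis; bidirectional fit versus DMSO baseline.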

[7] = ATG_MRE_CIS: Attagene CIS-FACTORIAL HepG2 Assay for human Metal Responsive Element (MRE) (AID 2282954); settings: HepG2 MRE cis-reporter transcription, Attagene multiplex; actives raise or lower the signal
Procedure, shortened: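 Transient MRTU transfection of HepG2 (FuGene 6); 24 h dosing; total RNA → oligo(dT) RT, PCR, 6-FAM primer extension, HpaI cut, CE. Bidirectional fit vs DMSO.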

[8] = target: Paired box protein Pax-6 (Homo sapiens) (UniProt P26367); assay: ATG_Pax6_CIS: Attagene CIS-FACTORIAL HepG2 Assay for human Paired Box 6 (PAX6) (AID 2282956); settings: HepG2 CIS-FACTORIAL PAX6 reporter transcription, RNA readout; actives raise or lower the signal
Procedure, shortened: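 Multiplexed cis-reporter HepG2 system; 24 h treatment; reporter mRNA read by RT-PCR/CE fluorescence; bidirectional fit vs DMSO.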

[9] = ATG_PXRE_CIS: Attagene CIS-FACTORIAL HepG2 Assay for human Pregnane X Receptor Element (PXRE) (AID 2282957); settings: HepG2 Attagene CIS-FACTORIAL PXRE reporter, mRNA; actives raise or lower the signal
Procedure, shortened: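 HepG2 cells transiently transfected with cis-regulated multiple reporter transcription units; endogenous factor activity measured as reporter mRNA 24 h after dosing. RT-PCR, fluorescent primer extension, HpaI digestion, capillary electrophoresis; bidirectional fit versus DMSO baseline.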

[10] = ATG_PPRE_CIS: Attagene CIS-FACTORIAL HepG2 Assay for human Peroxisome Proliferator-activated Response Element (PPRE) (AID 2282958); settings: HepG2 PPRE cis-element reporter, Attagene transcription factor profiling; actives raise or lower the signal
Procedure, shortened: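 Transcript-level reporter induction in transfected HepG2 cells after 24 h chemical exposure, quantified by fluorescence from RT-PCR products separated by capillary electrophoresis.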

[11] = ATG_RORE_CIS: Attagene CIS-FACTORIAL HepG2 Assay for human RAR-related Orphan Receptor Element (RORE) (AID 2282959); settings: HepG2 Attagene cis-factorial RORE reporter, mRNA; actives raise or lower the signal
Procedure, shortened: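 Multiplexed reporter assay measuring mRNA induction from a cis promoter element in transiently transfected HepG2 cells after 24 h treatment. Detection via RT-PCR and capillary electrophoresis fluorescence; DMSO serves as baseline.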

[12] = ATG_Sox_CIS: Attagene CIS-FACTORIAL HepG2 Assay for human SRY-box transcription factor (SOX) (AID 2282960); settings: HepG2 Attagene cis-factorial SOX reporter, mRNA; actives raise or lower the signal
Procedure, shortened: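 Cells were transfected with reporter constructs under cis-regulatory promoters, then exposed to chemicals for 24 h. Reporter transcripts were quantified by fluorescence after RT-PCR and capillary electrophoresis; activity was fitted in both directions against DMSO.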

[13] = target: Transcription factor Sp1 (Homo sapiens) (UniProt P08047); assay: ATG_Sp1_CIS: Attagene CIS-FACTORIAL HepG2 Assay for human Specificity Protein 1 (Sp1) (AID 2282961); settings: HepG2 Sp1 cis-reporter transcription, actives raise or lower the signal
Procedure, shortened: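 Measures mRNA induction of an Sp1-linked reporter in HepG2 cells 24 h post-dosing. Multiplexed reporters read by RT-PCR and capillary electrophoresis; DMSO serves as negative control and baseline.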

[14] = ATG_SREBP_CIS: Attagene CIS-FACTORIAL HepG2 Assay for human Sterol Regulatory Element Binding (SREBP) (AID 2282962); settings: HepG2 Attagene cis-factorial SREBP reporter, mRNA; actives raise or lower the signal
Procedure, shortened: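 mRNA induction of transfected cis-promoter reporters in HepG2 cells, 24 h post-dose. Detection: RT-PCR with 6-FAM-labelled products, HpaI digest, capillary electrophoresis. DMSO served as negative control and baseline.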

[15] = target: Signal transducer and activator of transcription 3 (Homo sapiens) (UniProt P40763); assay: ATG_STAT3_CIS: Attagene CIS-FACTORIAL HepG2 Assay for human Signal Transducer and Activator of Transcription 3 (STAT3) (AID 2282963); settings: HepG2, Attagene cis-factorial STAT3 reporter transcription; actives raise or lower the signal
Procedure, shortened: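 Endogenous STAT3-responsive cis-element activity was read in transiently transfected HepG2 cells after 24 h treatment. Reporter transcripts were quantified via RT-PCR and capillary electrophoresis, with DMSO as negative control and bidirectional curve fitting.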

[16] = ATG_TCF_b_cat_CIS: Attagene CIS-FACTORIAL HepG2 Assay for human T-Cell-Factor with beta-catenin (TCF/b-cat) (AID 2282965); settings: HepG2 TCF/beta-catenin cis-reporter transcription, actives raise or lower the signal
Procedure, shortened: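 Endogenous transcription factor activity is captured through cis-promoter reporter constructs transiently introduced into human HepG2 liver cells. Induced reporter mRNA is measured after 24 h and fitted bidirectionally relative to DMSO.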

[17] = target: Heat shock factor protein 1 (Homo sapiens) (UniProt Q00613); assay: ATG_HSE_CIS: Attagene CIS-FACTORIAL HepG2 Assay for human Heat Shock Transcription Factor 1 (HSE) (AID 2282953); settings: HepG2 HSE cis-reporter, Attagene RNA transcription; actives raise or lower the signal
Procedure, shortened: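 Read-out: fluorescence of reporter-specific RT-PCR fragments separated by capillary electrophoresis. HepG2 carrying transfected cis-element reporter units; 24 h dosing; activity fitted in both directions relative to DMSO baseline.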

[18] = ATG_PBREM_CIS: Attagene CIS-FACTORIAL HepG2 Assay for human Phenobarbital-responsive Enhancer Module (PBREM) (AID 2282955); settings: HepG2 PBREM cis-reporter, Attagene multiplexed transcription; actives raise or lower the signal
Procedure, shortened: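 HepG2, transient MRTU transfection, 24 h dosing; RNA → oligo(dT) RT → PCR → 6-FAM extension → HpaI → CE. Bidirectional fit vs DMSO.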

[19] = ATG_TA_CIS: Attagene CIS-FACTORIAL HepG2 Assay for human TA Basal Promoter (AID 2282964); settings: HepG2 Attagene CIS-factorial TA basal promoter reporter; actives raise or lower the signal
Procedure, shortened: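 Transfected HepG2, 24 h compound exposure; RNA → RT-PCR → FAM primer extension → HpaI cut → CE fluorescence. Gain/loss-of-signal fitted against DMSO negative control. Background-control readout.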

[20] = ATG_GRE_CIS: Attagene CIS-FACTORIAL HepG2 Assay for human Glucocorticoid Response Elements (GRE) (AID 2282947); settings: HepG2 GRE cis-reporter, Attagene multiplex mRNA; actives raise or lower the signal
Procedure, shortened: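 Transient MRTU transfection of human HepG2 liver cells; cis-regulated reporters report endogenous factors. 24 h dosing → RNA isolation → RT-PCR → 6-FAM primer extension → HpaI cut → CE fragment analysis. Bidirectional fit, DMSO negative control.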

Measured: AC50

Heat shock factor protein 1 (Homo sapiens), sequence (Q00613 whole entry, looked up, the tested form may be a part): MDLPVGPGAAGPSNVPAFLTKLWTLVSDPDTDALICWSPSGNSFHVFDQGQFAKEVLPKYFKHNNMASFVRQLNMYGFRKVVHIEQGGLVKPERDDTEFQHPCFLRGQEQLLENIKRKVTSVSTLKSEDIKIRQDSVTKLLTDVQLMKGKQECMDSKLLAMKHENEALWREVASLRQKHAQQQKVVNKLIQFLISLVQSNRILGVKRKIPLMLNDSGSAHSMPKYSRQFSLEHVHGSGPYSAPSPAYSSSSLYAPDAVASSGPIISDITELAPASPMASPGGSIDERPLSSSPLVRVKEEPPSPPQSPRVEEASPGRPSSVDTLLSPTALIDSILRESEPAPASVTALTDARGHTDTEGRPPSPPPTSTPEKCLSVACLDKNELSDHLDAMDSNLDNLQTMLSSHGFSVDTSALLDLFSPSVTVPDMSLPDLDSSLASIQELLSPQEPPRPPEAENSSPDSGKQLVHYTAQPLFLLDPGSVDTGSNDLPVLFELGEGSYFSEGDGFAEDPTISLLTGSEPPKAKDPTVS
Hepatocyte nuclear factor 6 (Homo sapiens), sequence (Q9UBC0 whole entry, looked up): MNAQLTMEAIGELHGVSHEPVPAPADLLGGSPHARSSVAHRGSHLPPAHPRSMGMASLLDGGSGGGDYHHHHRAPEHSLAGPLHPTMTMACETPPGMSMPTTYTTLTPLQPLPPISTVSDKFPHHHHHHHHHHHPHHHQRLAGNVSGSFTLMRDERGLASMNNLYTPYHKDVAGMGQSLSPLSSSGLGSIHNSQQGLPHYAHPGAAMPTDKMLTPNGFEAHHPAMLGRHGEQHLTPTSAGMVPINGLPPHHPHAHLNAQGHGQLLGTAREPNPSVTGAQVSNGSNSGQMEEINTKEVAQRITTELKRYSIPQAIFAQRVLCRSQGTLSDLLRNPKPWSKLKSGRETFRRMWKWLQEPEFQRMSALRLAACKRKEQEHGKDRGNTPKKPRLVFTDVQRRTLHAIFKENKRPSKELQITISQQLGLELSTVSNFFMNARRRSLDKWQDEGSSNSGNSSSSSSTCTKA
Paired box protein Pax-6 (Homo sapiens), sequence (P26367 whole entry, looked up): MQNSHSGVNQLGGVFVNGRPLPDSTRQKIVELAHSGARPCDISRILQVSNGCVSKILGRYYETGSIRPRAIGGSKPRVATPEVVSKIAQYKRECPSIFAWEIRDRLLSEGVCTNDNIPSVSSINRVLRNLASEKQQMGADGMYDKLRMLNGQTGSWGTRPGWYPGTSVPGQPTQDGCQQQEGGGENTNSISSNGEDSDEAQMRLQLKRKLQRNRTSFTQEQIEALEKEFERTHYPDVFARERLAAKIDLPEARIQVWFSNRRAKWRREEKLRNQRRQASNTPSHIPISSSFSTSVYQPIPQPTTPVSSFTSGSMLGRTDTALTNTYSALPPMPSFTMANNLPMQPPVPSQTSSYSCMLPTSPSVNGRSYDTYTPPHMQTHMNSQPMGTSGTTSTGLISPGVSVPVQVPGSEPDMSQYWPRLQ
Bile acid receptor (Homo sapiens), sequence (Q96RI1 whole entry, looked up, the tested form may be a part): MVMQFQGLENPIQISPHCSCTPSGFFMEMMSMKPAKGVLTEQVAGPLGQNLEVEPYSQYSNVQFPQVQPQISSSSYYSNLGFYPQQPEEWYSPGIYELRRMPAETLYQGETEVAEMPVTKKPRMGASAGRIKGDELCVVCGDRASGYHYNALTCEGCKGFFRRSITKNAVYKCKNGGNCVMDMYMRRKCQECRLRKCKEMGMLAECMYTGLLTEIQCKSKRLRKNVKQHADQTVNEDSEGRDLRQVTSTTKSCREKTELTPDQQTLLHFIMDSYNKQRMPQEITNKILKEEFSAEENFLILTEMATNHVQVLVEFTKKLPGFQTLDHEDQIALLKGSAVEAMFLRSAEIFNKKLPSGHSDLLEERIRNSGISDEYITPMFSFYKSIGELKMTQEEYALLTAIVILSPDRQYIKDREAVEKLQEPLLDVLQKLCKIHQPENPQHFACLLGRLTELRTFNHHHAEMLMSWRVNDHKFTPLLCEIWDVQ
Hypoxia-inducible factor 1-alpha (Homo sapiens), sequence (Q16665 whole entry, looked up): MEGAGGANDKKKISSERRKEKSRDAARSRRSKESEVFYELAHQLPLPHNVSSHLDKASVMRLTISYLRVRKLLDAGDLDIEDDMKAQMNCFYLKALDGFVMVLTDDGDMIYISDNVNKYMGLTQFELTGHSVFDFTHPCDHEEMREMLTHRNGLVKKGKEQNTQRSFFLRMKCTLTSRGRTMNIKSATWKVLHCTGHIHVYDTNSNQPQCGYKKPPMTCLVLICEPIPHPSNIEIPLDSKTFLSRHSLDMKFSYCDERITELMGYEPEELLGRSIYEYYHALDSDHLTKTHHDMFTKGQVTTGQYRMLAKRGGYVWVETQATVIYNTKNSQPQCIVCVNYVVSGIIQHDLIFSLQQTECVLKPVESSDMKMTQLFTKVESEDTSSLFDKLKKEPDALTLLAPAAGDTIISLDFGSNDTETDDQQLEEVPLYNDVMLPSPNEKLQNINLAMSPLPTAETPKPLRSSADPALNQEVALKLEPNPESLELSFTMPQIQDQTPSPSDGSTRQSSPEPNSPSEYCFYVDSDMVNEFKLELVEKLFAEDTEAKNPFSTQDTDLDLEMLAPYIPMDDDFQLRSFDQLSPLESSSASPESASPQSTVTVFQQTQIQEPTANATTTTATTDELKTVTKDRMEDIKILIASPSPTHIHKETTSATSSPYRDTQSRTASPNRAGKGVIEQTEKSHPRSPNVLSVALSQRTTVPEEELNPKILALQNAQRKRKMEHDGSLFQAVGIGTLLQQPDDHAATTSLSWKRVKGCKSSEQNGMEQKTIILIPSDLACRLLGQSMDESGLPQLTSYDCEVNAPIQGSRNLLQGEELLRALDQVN
Signal transducer and activator of transcription 3 (Homo sapiens), sequence (P40763 whole entry, looked up): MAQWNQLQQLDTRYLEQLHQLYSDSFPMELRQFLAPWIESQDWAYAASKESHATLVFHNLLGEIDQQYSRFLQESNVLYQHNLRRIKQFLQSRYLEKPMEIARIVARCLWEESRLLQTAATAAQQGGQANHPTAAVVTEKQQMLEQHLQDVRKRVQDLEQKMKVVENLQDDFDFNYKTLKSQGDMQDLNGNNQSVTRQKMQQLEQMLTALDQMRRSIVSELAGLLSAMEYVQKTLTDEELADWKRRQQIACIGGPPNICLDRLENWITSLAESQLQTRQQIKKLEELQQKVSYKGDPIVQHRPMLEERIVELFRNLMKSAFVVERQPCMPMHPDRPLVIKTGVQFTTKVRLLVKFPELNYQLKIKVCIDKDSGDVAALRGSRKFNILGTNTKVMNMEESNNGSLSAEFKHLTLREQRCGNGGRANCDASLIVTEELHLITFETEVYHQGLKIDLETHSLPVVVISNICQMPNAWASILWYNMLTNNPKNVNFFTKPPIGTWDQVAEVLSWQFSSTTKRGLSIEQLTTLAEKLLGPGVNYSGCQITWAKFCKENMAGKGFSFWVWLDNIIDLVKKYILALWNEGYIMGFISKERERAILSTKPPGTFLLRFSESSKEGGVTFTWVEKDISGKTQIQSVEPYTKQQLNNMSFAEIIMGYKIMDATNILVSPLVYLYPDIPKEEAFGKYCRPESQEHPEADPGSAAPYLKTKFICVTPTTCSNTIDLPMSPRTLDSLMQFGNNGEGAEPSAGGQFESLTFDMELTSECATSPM
Transcription factor Sp1 (Homo sapiens), sequence (P08047 whole entry, looked up): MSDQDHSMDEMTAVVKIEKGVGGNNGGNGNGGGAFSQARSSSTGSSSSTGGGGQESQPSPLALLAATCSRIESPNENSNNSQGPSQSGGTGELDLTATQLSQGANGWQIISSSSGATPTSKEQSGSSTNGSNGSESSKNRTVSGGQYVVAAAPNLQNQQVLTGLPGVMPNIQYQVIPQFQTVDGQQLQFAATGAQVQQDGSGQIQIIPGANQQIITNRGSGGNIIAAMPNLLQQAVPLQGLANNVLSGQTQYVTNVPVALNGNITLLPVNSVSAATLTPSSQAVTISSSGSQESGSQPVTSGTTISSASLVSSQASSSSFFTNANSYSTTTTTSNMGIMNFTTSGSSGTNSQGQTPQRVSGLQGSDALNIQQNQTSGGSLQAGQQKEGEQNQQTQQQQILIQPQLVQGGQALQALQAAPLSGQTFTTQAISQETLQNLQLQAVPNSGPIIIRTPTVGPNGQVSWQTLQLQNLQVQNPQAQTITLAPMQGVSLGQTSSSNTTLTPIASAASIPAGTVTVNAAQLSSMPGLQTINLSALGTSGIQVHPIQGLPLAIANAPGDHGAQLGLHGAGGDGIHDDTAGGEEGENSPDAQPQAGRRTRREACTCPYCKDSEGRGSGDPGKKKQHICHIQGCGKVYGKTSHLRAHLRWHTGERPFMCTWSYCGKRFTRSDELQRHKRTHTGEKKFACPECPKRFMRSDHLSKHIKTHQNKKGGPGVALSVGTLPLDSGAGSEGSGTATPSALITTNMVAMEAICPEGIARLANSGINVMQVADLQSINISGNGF

O=[N+]([O-])c1ccc2c3c(cccc13)CC2
active: [5] 26.7 µM | [9] 4.23 µM
not listed: [17] | [18] | [19] | [20]
inactive: all other assays above

[O-][Cl+2]([O-])O
active: [9] 69 µM
not listed: [10] | [11] | [20]
inactive: all other assays above

CCOC(=O)/C=C(C)/C=C/C[C@@H](C)CCCC(C)C
active: [1] 41 µM | [5] 24.4 µM | [6] 176 µM | [17] 62.9 µM | [7] 174 µM | [18] 182 µM | [9] 2.55 µM | [14] 124 µM | [15] 176 µM
inactive: [2] | [4] | [8] | [10] | [12] | [13] | [19] | [16]

CN(C)N=O
active: [9] 100 µM and 55.8 µM
not listed: [10] | [12] | [13] | [18] | [20]
inactive: all other assays above

Clc1ccc(C2(Cn3cncn3)CC(Br)CO2)c(Cl)c1 (centres undefined)
active: [5] 26 µM | [17] 177 µM | [7] 145 µM | [18] 6.34 µM | [10] 99.5 µM | [11] 70.7 µM | [14] 8.75 µM
not listed: [3] | [9] | [19] | [20]
inactive: all other assays above

CC12CC1(C)C(=O)N(c1cc(Cl)cc(Cl)c1)C2=O (centres undefined)
inactive: [20] | [2] | [3] | [4] | [5] | [6] | [17] | [18] | [8] | [10] | [11] | [13] | [14] | [15] | [19] | [16]
active: [18] 11.1 µM | [9] 4.87 µM [middle of 4 runs]

C[C@]12CCC(=O)C[C@@H]1CC[C@@H]1[C@@H]2CC[C@]2(C)[C@@H](O)CC[C@@H]12
inactive: [20] | [2] | [3] | [4] | [6] | [17] | [7] | [8] | [11] | [12] | [13] | [14] | [15] | [19] | [16]
active: [7] 87 µM and 42.6 µM | [9] 23.4 µM and 23.5 µM and 9.49 µM | [11] 42.3 µM | [14] 26 µM and 23 µM | [16] 24.6 µM and 23.6 µM

BrCCBr
not listed: [1] | [7] | [16] | [17]
inactive: all other assays above

CCSC(C)CC1CC(=O)C(C(CC)=NOC/C=C/Cl)=C(O)C1 (centres undefined)
active: [9] 5.61 µM
not listed: [3] | [13] | [16] | [18] | [20]
inactive: all other assays above

CCOC(=O)Nc1cccc(OC(=O)Nc2ccccc2)c1
not listed: [1] | [9] | [13] | [16] | [19]
inactive: all other assays above

COc1cc(OC)nc(NC(=O)NS(=O)(=O)c2ncccc2C(=O)N(C)C)n1
not listed: [1] | [7] | [12]
inactive: all other assays above

CCc1ccccc1N
not listed: [1] | [7] | [9] | [13] | [18]
inactive: all other assays above

O=C(OC1CCCCC1)c1ccccc1C(=O)OC1CCCCC1
active: [1] 28.9 µM | [5] 11.2 µM | [7] 23.5 µM | [9] 0.58 µM | [11] 8.39 µM | [19] 29.1 µM
not listed: [3] | [10] | [18] | [20]
inactive: all other assays above

ClCc1ccccn1
not listed: [1] | [9] | [12] | [16]
inactive: all other assays above

From PubChem BioAssay (EPA / NIEHS)
